# From PubChem BioAssay (NCI)
# Compounds without any hit were thinned out: in the full panel of roughly 79,000, 15% have a hit. The source made the active and inactive calls. Rule as the data show it: active = growth inhibition above about 70%; inactive = the rest.
# Experiment: NCI Yeast Anticancer Drug Screen. Data for the cln2 rad14 strain (AID 165);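 also: 0% = growth equal to vehicle treated cultures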
# Conditions: S. cerevisiae cln2 rad14 strain, at 50.0 µM, stronger effect = higher value
# Summary of the method: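 Readout is yeast growth inhibition versus vehicle-treated controls, using a strain with cln2 and rad14 alterations exposed to compound.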
row,Structure (SMILES),growth inhibition
1,CCc1ccc(NC(=S)NC(=O)C(C)Oc2ccccc2)cc1 (configuration not stated),15.1% (inactive)
2,COc1ccc(NC(=O)CCC2=CC(=O)CC(c3ccccc3)O2)cc1 (configuration not stated),25.3% (inactive)
3,CCOc1c(N=Nc2ccccc2C)c(C)nn1C(N)=S,-24.6% (inactive)
4,Cc1c([N+](=O)[O-])cc(C(C)(C)C)c(OC(=O)Nc2cccc(Cl)c2)c1[N+](=O)[O-],23.1% (inactive)
5,CCOC(=O)c1cnc(=S)[nH]c1N,7.9% (inactive)
6,COc1ccc(CC(N)C(=O)OCCCl)cc1 (configuration not stated),10% (inactive)
7,C=C(C)c1ccccc1S(=O)(=O)c1ccccc1C(C)(C)O,55.1% (inactive)
8,Cc1ccc(-n2cc(-c3ccc(Cl)cc3)c3c2N=CN2NC(c4cccs4)=NC32)cc1 (configuration not stated),5.5% (inactive)
9,O=C(/C=C(\C(=O)c1ccccc1)c1ccccc1)c1ccc(Cl)cc1,1.05% (inactive)
10,O=c1cc(NCc2c(Cl)cccc2[N+](=O)[O-])[nH]c(=O)[nH]1,-7.9% (inactive)
11,CN(C)CCN(C)CC(C)(C)C(=O)/C=C/c1ccccc1,-5.95% (inactive)
12,c1nnc2c3c4c(sc3ncn12)CCCC4,-24.7% (inactive)
13,CCC(O)C(=O)O (configuration not stated),-11.2% (inactive)
14,COc1cc(/C=N/NC(=O)Cc2cccc3ccccc23)ccc1O,-5.3% (inactive)
15,Cc1cc2c(cc1C)NC(=O)C(NC(=O)c1ccc(Cl)cc1)C=N2 (configuration not stated),-27.4% (inactive)
16,CCOC(=O)c1[nH]c(Cc2[nH]c(C(=O)OCC)c(CC)c2C)c(C)c1CC,-3.65% (inactive)
17,O=C(NC(=O)c1c(F)cccc1F)Nc1cccc(C(F)(F)F)c1,6.75% (inactive)
